Test: small molecules captured by biotinylated probe aFST – biochemical, small-molecule microarray, fluorescence 635/667, stem cell growth factor project, primary screen (AID 1086);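 further: score merges 667 nm fluorescence with signal-to-noise of each printed compound spot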
Conditions: higher = more signal

Which composite z-score does the source give for C=CCNC(=O)[C@H]1[C@@H]2C(=O)O[C@@H](c3ccccc3)[C@@H](c3ccccc3)N2[C@@H](c2ccccc2OCCO)[C@]12C(=O)Nc1ccc(C#CCCO)cc12 here?
Its composite z-score is -0.155.

For COCCCNC(=O)[C@]1(CCC(=O)OC(C)(C)C)N=C(c2ccc(OCCCO)cc2)O[C@@H]1c1ccccc1CN=[N+]=[N-], which composite z-score is on record?
Its composite z-score is 0.728.

Which composite z-score does the source give for O=C1OCCC/C=C\[C@H]2OC34C=CCN(Cc5ccccc5)C(=O)[C@H]3N(CCCO)C(=O)[C@@H]4C12 (stereo partly drawn) here?
The composite z-score was -0.572.

With CN1C(=O)C2C=CC(C(O)C3CC=CCC3)N(N(c3ccccc3)c3ccccc3)C2C1=O (stereo not drawn) as the compound, how does the composite z-score read?
Its composite z-score is 0.408.

Which composite z-score does the source give for C=CCC(OC(C)=O)[C@@H]1[C@@H](N(Cc2ccc(-c3cccc(C(F)(F)F)c3)o2)C(=O)c2ccc(C)cc2)c2cc(OCCCO)ccc2N1C(=O)Cc1ccc2ccccc2c1 (stereo partly drawn) here?
Its composite z-score is 0.0714.

With CO[C@H]1O[C@H](CO)[C@@H](OC(=O)Nc2ccccc2)[C@H](OC(=O)Nc2ccccc2)[C@@H]1OC(=O)Nc1ccccc1 as the compound, how does the composite z-score read?
The composite z-score was 1.05.

For O=C(OCc1ccccc1)C1=CCC2c3[nH]c4ccccc4c3C(=O)C1N2S(=O)(=O)c1ccccc1[N+](=O)[O-] (stereo not drawn), which composite z-score is on record?
Its composite z-score is 0.627.

For C=C(CCCC)/C(=C/C[C@@H](OC(C)=O)c1ccc(OCCO)cc1)c1cnc2ccccc2c1, which composite z-score is on record?
Its composite z-score is -0.156.

With COc1ccc([Si](C)(C)[C@@H]2[C@@H](CC(=O)N3CCC[C@H]3CO)O[C@]3(C(=O)N(c4ccccc4)c4ccccc43)[C@H]2C)cc1 as the compound, how does the composite z-score read?
Its composite z-score is 0.552.

With CC(C)NC(=O)[C@@]1(C)c2ccccc2C(=O)N(Cc2cc(C(F)(F)F)cc(C(F)(F)F)c2)[C@H]1c1ccc(CO)cc1 as the compound, how does the composite z-score read?
The composite z-score was -0.213.

With CNS(=O)(=O)c1ccc(C)cc1 as the compound, how does the composite z-score read?
The composite z-score was 0.209.

For O=C(c1ccccc1)N1Cc2ccccc2C[C@@]2(COC(c3ccc(OCCCO)cc3)=N2)C1=O, which composite z-score is on record?
The composite z-score was 0.146.

For COc1ccc(CCNC(=O)[C@@]2(Sc3ccc(C)cc3)CC(=O)N(C3Cc4ccccc4C3)[C@@H]2c2ccc(CO)cc2I)cc1, which composite z-score is on record?
The composite z-score was 0.0627.

With COc1cc2c(cc1OC)CN(C(=O)[C@@H]1[C@H]3C(=O)O[C@H](c4ccccc4)[C@H](c4ccccc4)N3[C@H](c3ccc(O)cc3)[C@@]13C(=O)Nc1ccccc13)CC2 as the compound, how does the composite z-score read?
The composite z-score was 0.0729.

For COc1ccc([Si](C)(C)[C@@H]2[C@@H](CCO)O[C@]3(C(=O)N(Cc4ccc(N(C=O)c5ccccc5)cc4)c4ccccc43)[C@H]2C)cc1, which composite z-score is on record?
Its composite z-score is 0.643.

With COc1cc(COC(C)=O)ccc1OC(C)=O as the compound, how does the composite z-score read?
Its composite z-score is 0.408.

For COc1ccccc1CN1C(=O)c2ccccc2[C@@H](C(=O)NC2CC2)[C@@H]1c1ccc(CO)cc1, which composite z-score is on record?
The composite z-score was 0.592.

Which composite z-score does the source give for CCCC[C@@H]1C[C@H]1[C@@H](NC(=O)c1ccco1)c1ccccc1C(F)(F)F here?
The composite z-score was 2.87.

For O=C1C2C=CC(C(O)c3cc(C(F)(F)F)cc(C(F)(F)F)c3)N(n3cnnc3)C2C(=O)N1Cc1ccccc1 (stereo not drawn), which composite z-score is on record?
The composite z-score was 0.368.

With CN(C)CCCCCCNC(=O)[C@H]1C[C@H]2C(=O)N3CCC[C@H]3C(=O)N2[C@H]1c1ccc(O)cc1 as the compound, how does the composite z-score read?
The composite z-score was 0.2.

Which composite z-score does the source give for O=C1O[C@H](c2ccccc2)[C@H](c2ccccc2)N2[C@H]1[C@@H](C(=O)N1CCCCCCC1)[C@]1(C(=O)Nc3ccc(C#CCCO)cc31)[C@H]2c1ccccc1OCCO here?
Its composite z-score is 3.77.

With C#C[C@H](O[Si](C#Cc1ccc(Oc2ccccc2)cc1)(C(C)C)C(C)C)c1ccccc1 as the compound, how does the composite z-score read?
Its composite z-score is 0.315.

Which composite z-score does the source give for COC(=O)[C@@]1(Cc2ccc(F)cc2)[C@H]2c3cc(C(=O)N(C)C)n(Cc4ccc(Cl)c(C(F)(F)F)c4)c3C[C@H]2CN1C(=O)c1ccccc1 here?
Its composite z-score is 1.71.

Test: binders of probe aHhip on microarray, primary screen, stem cell growth factor project, biochemical, small-molecule microarray, fluorescence 635/667 (AID 1087);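 further: score merges spot fluorescence at 667nm with spot signal to noise ratio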
Conditions: higher = more signal

With C=CC(=C)[C@H]1Oc2ccccc2S(=O)(=O)N2CCC[C@@H]12 as the compound, how does the composite z-score read?
The composite z-score was -0.329.

For C=C[C@@H](COC(=O)OC(C)(C)C)N(Cc1ccc(OC)cc1)S(=O)(=O)c1ccc(Br)cc1, which composite z-score is on record?
Its composite z-score is 0.0505.

For COCC(=C=CC[C@@H](O)c1cccc(OCCO)c1)C[C@@H](O)c1ccccn1, which composite z-score is on record?
The composite z-score was 0.176.

For O=C(CS)NCCCCCCNC(=O)[C@@H]1C[C@@H]2C(=O)NCC(=O)N2[C@@H]1c1cccc(OCCO)c1, which composite z-score is on record?
Its composite z-score is -0.274.

With C=C(CC1([C@@H](NP(=O)(c2ccccc2)c2ccccc2)[C@H]2C[C@@H]2CCCC)CC1)c1ccccc1 as the compound, how does the composite z-score read?
The composite z-score was 0.419.

Which composite z-score does the source give for COC(=O)[C@@]1(Cc2ccc(F)cc2)[C@H]2c3cc(C(=O)N(C)C)n(Cc4cc(F)c(F)c(F)c4)c3C[C@H]2CN1C(=O)c1ccccc1 here?
The composite z-score was 0.142.

Which composite z-score does the source give for CN(C)CCCC[C@@H]1NC(=O)[C@H]2C[C@@H](C(=O)NCCCCCCN)[C@@H](c3ccc(O)cc3)N2C1=O here?
The composite z-score was 1.09.

For CN(C)CCCCCCNC(=O)[C@H]1C[C@H]2C(=O)N[C@@H](CCCCN)C(=O)N2[C@H]1c1cccc(OCCO)c1, which composite z-score is on record?
The composite z-score was 3.28.

For CC(C)=CCCC(C)=CC(O)C1C=CC2C(=O)N(C)C(=O)C2N1Nc1ccccc1 (stereo not drawn), which composite z-score is on record?
The composite z-score was -0.159.

Which composite z-score does the source give for CCS[C@H]1[C@@H](C(=O)O)[C@H](c2ccc(C)cc2)N(S(=O)(=O)c2ccc(C)cc2)[C@@H]1CC here?
The composite z-score was 0.201.

With CCC(CC)C(O)C1C=CC2C(=O)NC(=O)C2N1Nc1ccc(Cl)cc1Cl (stereo not drawn) as the compound, how does the composite z-score read?
Its composite z-score is 0.0749.

For COC(=O)[C@@]1(Cc2ccc(F)cc2)[C@H]2c3cc(C(=O)N(C)C)n(Cc4ccccc4)c3C[C@H]2CN1C(=O)c1ccccc1, which composite z-score is on record?
The composite z-score was 2.22.

With C=CCNC(=O)[C@H]1[C@@H]2C(=O)O[C@@H](c3ccccc3)[C@@H](c3ccccc3)N2[C@@H](c2ccccc2OCCO)[C@]12C(=O)Nc1ccc(C#CCCO)cc12 as the compound, how does the composite z-score read?
Its composite z-score is 0.142.

Which composite z-score does the source give for COCCCNC(=O)[C@]1(CCC(=O)OC(C)(C)C)N=C(c2ccc(OCCCO)cc2)O[C@@H]1c1ccccc1CN=[N+]=[N-] here?
The composite z-score was 0.107.

Which composite z-score does the source give for O=C1OCCC/C=C\[C@H]2OC34C=CCN(Cc5ccccc5)C(=O)[C@H]3N(CCCO)C(=O)[C@@H]4C12 (stereo partly drawn) here?
Its composite z-score is -0.0994.

For CN1C(=O)C2C=CC(C(O)C3CC=CCC3)N(N(c3ccccc3)c3ccccc3)C2C1=O (stereo not drawn), which composite z-score is on record?
Its composite z-score is -0.137.

Which composite z-score does the source give for C=CCC(OC(C)=O)[C@@H]1[C@@H](N(Cc2ccc(-c3cccc(C(F)(F)F)c3)o2)C(=O)c2ccc(C)cc2)c2cc(OCCCO)ccc2N1C(=O)Cc1ccc2ccccc2c1 (stereo partly drawn) here?
The composite z-score was -0.134.

Which composite z-score does the source give for CO[C@H]1O[C@H](CO)[C@@H](OC(=O)Nc2ccccc2)[C@H](OC(=O)Nc2ccccc2)[C@@H]1OC(=O)Nc1ccccc1 here?
The composite z-score was -0.546.

For O=C(OCc1ccccc1)C1=CCC2c3[nH]c4ccccc4c3C(=O)C1N2S(=O)(=O)c1ccccc1[N+](=O)[O-] (stereo not drawn), which composite z-score is on record?
The composite z-score was 0.0759.

Which composite z-score does the source give for C=C(CCCC)/C(=C/C[C@@H](OC(C)=O)c1ccc(OCCO)cc1)c1cnc2ccccc2c1 here?
Its composite z-score is -0.0618.

With COc1ccc([Si](C)(C)[C@@H]2[C@@H](CC(=O)N3CCC[C@H]3CO)O[C@]3(C(=O)N(c4ccccc4)c4ccccc43)[C@H]2C)cc1 as the compound, how does the composite z-score read?
Its composite z-score is 0.21.

For CC(C)NC(=O)[C@@]1(C)c2ccccc2C(=O)N(Cc2cc(C(F)(F)F)cc(C(F)(F)F)c2)[C@H]1c1ccc(CO)cc1, which composite z-score is on record?
The composite z-score was -0.374.

For CNS(=O)(=O)c1ccc(C)cc1, which composite z-score is on record?
Its composite z-score is -0.0346.

With O=C(c1ccccc1)N1Cc2ccccc2C[C@@]2(COC(c3ccc(OCCCO)cc3)=N2)C1=O as the compound, how does the composite z-score read?
The composite z-score was -0.0296.

With COc1ccc(CCNC(=O)[C@@]2(Sc3ccc(C)cc3)CC(=O)N(C3Cc4ccccc4C3)[C@@H]2c2ccc(CO)cc2I)cc1 as the compound, how does the composite z-score read?
Its composite z-score is 0.0854.

Which composite z-score does the source give for COc1cc2c(cc1OC)CN(C(=O)[C@@H]1[C@H]3C(=O)O[C@H](c4ccccc4)[C@H](c4ccccc4)N3[C@H](c3ccc(O)cc3)[C@@]13C(=O)Nc1ccccc13)CC2 here?
Its composite z-score is 0.0854.

Which composite z-score does the source give for COc1ccc([Si](C)(C)[C@@H]2[C@@H](CCO)O[C@]3(C(=O)N(Cc4ccc(N(C=O)c5ccccc5)cc4)c4ccccc43)[C@H]2C)cc1 here?
The composite z-score was -0.0994.

For COc1cc(COC(C)=O)ccc1OC(C)=O, which composite z-score is on record?
Its composite z-score is 0.318.

With COc1ccccc1CN1C(=O)c2ccccc2[C@@H](C(=O)NC2CC2)[C@@H]1c1ccc(CO)cc1 as the compound, how does the composite z-score read?
Its composite z-score is 0.075.

With CCCC[C@@H]1C[C@H]1[C@@H](NC(=O)c1ccco1)c1ccccc1C(F)(F)F as the compound, how does the composite z-score read?
Its composite z-score is 3.61.

For O=C1C2C=CC(C(O)c3cc(C(F)(F)F)cc(C(F)(F)F)c3)N(n3cnnc3)C2C(=O)N1Cc1ccccc1 (stereo not drawn), which composite z-score is on record?
Its composite z-score is 0.144.

Which composite z-score does the source give for CN(C)CCCCCCNC(=O)[C@H]1C[C@H]2C(=O)N3CCC[C@H]3C(=O)N2[C@H]1c1ccc(O)cc1 here?
Its composite z-score is 0.151.

Which composite z-score does the source give for O=C1O[C@H](c2ccccc2)[C@H](c2ccccc2)N2[C@H]1[C@@H](C(=O)N1CCCCCCC1)[C@]1(C(=O)Nc3ccc(C#CCCO)cc31)[C@H]2c1ccccc1OCCO here?
The composite z-score was 4.26.

With C#C[C@H](O[Si](C#Cc1ccc(Oc2ccccc2)cc1)(C(C)C)C(C)C)c1ccccc1 as the compound, how does the composite z-score read?
Its composite z-score is -0.0994.

For COC(=O)[C@@]1(Cc2ccc(F)cc2)[C@H]2c3cc(C(=O)N(C)C)n(Cc4ccc(Cl)c(C(F)(F)F)c4)c3C[C@H]2CN1C(=O)c1ccccc1, which composite z-score is on record?
Its composite z-score is -0.0296.

Reference: PubChem BioAssay
